Experimental findings from PubChem BioAssay (Tox21) are described below.

Assay [1] concerns the target Luciferin 4-monooxygenase (Photinus pyralis) (UniProt P08659). As to the kind of experiment: qHTS assay to identify small molecule inhibitors of firefly luciferase (AID 1224835). Also: nearly all actives have a fitted effect of over 25% in size. Also: potency is read from the fitted curve at half-maximal effect. The essentials:
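Biochemical qHTS: compounds run as interplate titrations against purified firefly enzyme, with D-luciferin and ATP each at its KM concentration. Light output recorded by CCD imaging.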
(qHTS replaces the single test concentration by a dilution series.)

Assay [2] is described as follows: qHTS assay to identify small molecule agonists of the constitutive androstane receptor (CAR) signaling pathway - cell viability counter screen (AID 1224836). Also: nearly all actives have a fitted effect of over 45% in size. Also: potency is read from the fitted curve at half-maximal effect. The essentials:
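Compound titrations (15 concentrations) went onto HepG2-CYP2B6-hCAR cells 4 h after seeding, alongside PK11195 at a final 0.75 uM; a 23 h, 37 C/5% CO2 incubation preceded CellTiter-Fluor viability measurement.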

The target in assay [3] is Nuclear receptor subfamily 1 group I member 3 (Homo sapiens) (UniProt Q14994). Put plainly: qHTS assay to identify small molecule antagonists of the constitutive androstane receptor (CAR) signaling pathway (AID 1224838). Also: nearly all actives have a fitted effect of over 40% in size. The essentials: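 Inhibition of CITCO-driven (50 nM final) CYP2B6 reporter expression is measured in HepG2 cells stably carrying hCAR. Fifteen compound concentrations are applied for 24 h at 37 C, followed by luciferase luminescence.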

Assay [4] shares this target. As to the kind of experiment: qHTS assay to identify small molecule agonists of the constitutive androstane receptor (CAR) signaling pathway (AID 1224839). Also: nearly all actives have a fitted effect of over 15% in size. An outline of the steps:
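In this screen, CAR-driven CYP2B6 promoter activity is measured by luminescence in HepG2-CYP2B6-hCAR cells after 24 h with test compounds and 0.75 uM PK11195 (final concentration).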

A short description of assay [5]: qHTS assay to identify small molecule antagonists of the estrogen related receptor signaling pathway with the pleiotropic PPARgamma coactivator (PGC) from Tox21 10K library (AID 1224841; call rule not given here; also: actives are mostly falling curves and most rising ones were filed inactive; nearly all actives have a fitted effect of over 50% in size; also: potency is read from the fitted curve at half-maximal effect). The essentials:
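One-Glo luminescence, measured after half an hour at room temperature, quantified reporter output of PGC/ERR cells. These had been plated at 2,000 per well, incubated 6 h, dosed with compounds in DMSO, then kept 18 h at 37 C.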

Assay [6] is described as follows: qHTS assay to identify small molecule agonists of the estrogen related receptor signaling pathway with the pleiotropic PPARgamma coactivator (PGC) from Tox21 10K library (AID 1224842). Also: nearly all actives have a fitted effect of over 15% in size. The essentials: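 PGC/ERR reporter cell line, 2,000 cells per well, incubated 6 h at 37 C before 23 nL compound in DMSO was added. After 18 h at 37 C, One-Glo luminescence read following 30 min at room temperature.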

In assay [7] the target is Thyrotropin receptor (Homo sapiens) (UniProt P16473). Put plainly: qHTS assay to identify small molecule agonists of the thyroid stimulating hormone receptor (TSHR) signaling pathway (AID 1224843; calls by dose curve; also: nearly all actives have a fitted effect of over 45% in size). An outline of the steps: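 HEK293/TSHR, 800 cells/well; cpd 30 min RT; add cAMP-d2 + anti-cAMP-cryptate, 1 h RT; fluorescence read on plate reader. 15-pt titration, n=3.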
A short description of assay [8]: qHTS assay to identify small molecule agonists of the hypoxia (HIF-1) signaling pathway - cell viability counter screen (AID 1224844; calls by dose curve; also: nearly all actives have a fitted effect of over 50% in size). An outline of the steps: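 In this counter screen, HRE-bla ME-180 cell viability after 17 hrs of compound exposure at 37C was read by CellTiter-Glo luminescence, multiplexed with the beta-lactamase reporter measurement.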
Assay [9] in a line: qHTS assay to identify small molecule agonists of H2AX - cell viability counter screen (AID 1224847; calls by dose curve; also: nearly all actives have a fitted effect of over 30% in size; also: potency is read from the fitted curve at half-maximal effect). The essentials: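 Read-out: CellTiter-Glo luminescence, 30 min RT. Cells: wild-type CHO-K1, 1000/well, 10% FBS, plated overnight at 37C. Treatment: 15 concentrations, 3 hr, 37C, 0.76% DMSO.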
The nature of assay [10]: qHTS assay to identify small molecule antagonists of the estrogen related receptor (ERR) signaling pathway from Tox21 library (AID 1224848). Also: nearly all actives have a fitted effect of over 50% in size. Also: potency is read from the fitted curve at half-maximal effect. An outline of the steps:
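Compounds dissolved in DMSO are pin-transferred onto ERR reporter cells (2,000 per well) that have settled for 6 h at 37 C. Plates then incubate 18 h at 37 C before ONE-Glo luciferase reagent and a luminescence read 30 min later.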

Assay [11] can be described thus: qHTS assay to identify small molecule agonists of the estrogen related receptor (ERR) signaling pathway from Tox21 library (AID 1224849; calls by dose curve; also: nearly all actives have a fitted effect of over 15% in size). Conditions: ERR reporter cell line, ONE-Glo luciferase, 18 h; at 92.4 µM (top of the series). The essentials:
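Luciferase activity in ERR pathway reporter cells served as the agonist readout; exposure lasted 18 h at 37 C, with ONE-Glo detection after 30 min at room temperature.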

Assay [12] in a line: qHTS RealTime-Glo MT Cell Viability Assay in HepG2 cells - 24 hour (AID 1224867). Also: nearly all actives have a fitted effect of over 50% in size. An outline of the steps:
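Viability was tracked continuously by NanoLuc luminescence from prosubstrate reduced by living HepG2 cells, at successive time points over 40 h of compound exposure. Cells with reagent were preincubated 5 h at 37 °C before compound addition.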

Assay [13] can be described thus: qHTS RealTime-Glo MT Cell Viability Assay in HEK293 cells - 32 hour (AID 1224868). Also: nearly all actives have a fitted effect of over 50% in size. Also: potency is read from the fitted curve at half-maximal effect. An outline of the steps: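 Viability tracked continuously by luminescence as live cells reduce a prosubstrate for NanoLuc; HEK293 cells preincubated 5 h, compound-treated at 37 C, and read at 0, 8, 16, 24, 32 and 40 h.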
Assay [14] is described as follows: qHTS RealTime-Glo MT Cell Viability Assay in HepG2 cells - 40 hour (AID 1224870). Also: nearly all actives have a fitted effect of over 50% in size. The essentials:
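HepG2 cells (600/well) mixed with RealTime-Glo MT reagent, settled 5 h at 37 C/5% CO2 before compound addition. Nonlytic NanoLuc luminescence from viable-cell prosubstrate reduction read repeatedly during 40 h treatment at 37 C.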

A short description of assay [15]: qHTS assay to identify small molecule antagonists of the estrogen related receptor signaling pathway with the pleiotropic PPARgamma coactivator (PGC) from Tox21 10K library - cell viability counter screen (AID 1224840; active = well fitted cell-killing curve with a large enough effect in the repeat runs, not every such curve was filed as active; also: nearly all actives have a fitted effect of over 40% in size; also: potency is read from the fitted curve at half-maximal effect). The essentials: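 Readout: fluorescence intensity from CellTiter-Fluor after 30 min at 37 C/5% CO2. Preceded by 17.5 h treatment of PGC/ERR cells with DMSO-dissolved compounds, added 6 h post-seeding.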

Assay [16] is described as follows: A CellTox Green Cytotoxicity Assay to monitor cytotoxicity in HEK293 cells - 0 hour (AID 1224869). Also: nearly all actives have a fitted effect of over 50% in size. An outline of the steps:
(§1)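 Real-time, in one plate: 600 HEK293 cells/well with dead-cell DNA dye, pinned compound after 5 h, 37 C incubation over 40 h; viable cells give no appreciable fluorescence.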

Assay [17] in a line: qHTS assay to identify small molecule antagonists of the constitutive androstane receptor (CAR) signaling pathway - cell viability counter screen (AID 1224837). Also: nearly all actives have a fitted effect of over 45% in size. An outline of the steps: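 CITCO at 50 nM final was added alongside compounds (15 concentrations) to double-stable hCAR/CYP2B6-2.2kb HepG2 cells. Following 23 hr at 37 C, cell viability was quantified by CellTiter-Fluor fluorescence intensity.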

Assay [18] can be described thus: qHTS assay to identify small molecule agonists of H2AX (AID 1224845; active = well fitted activation curve with a large enough effect in the signal ratio in the repeat runs, not every such curve was filed as active; the % refers to the signal ratio). The essentials:
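Wild-type CHO-K1 cells, plated overnight, exposed 3hr at 37C to 15 concentrations (0.76% DMSO final). Lysed, then HTRF anti-pH2AX (S139) cryptate and anti-H2AX-d2 antibodies, 24 hr room temperature; 665/620 nm emission read.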

Assay [19] can be described thus: qHTS assay to identify small molecule agonists of the hypoxia (HIF-1) signaling pathway (AID 1224846; active = well fitted activation curve with a large enough effect in the signal ratio in the repeat runs, not every such curve was filed as active; the % refers to the signal ratio). An outline of the steps: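 ME-180 HRE-bla reporter cells; compounds in DMSO, 17 h at 37C; read-out beta-lactamase via CCF4-AM FRET.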
Assay [20] in a line: A CellTox Green Cytotoxicity Assay to monitor cytotoxicity in HEK293 cells - 40 hour (AID 1224871). Also: nearly all actives have a fitted effect of over 45% in size. Also: potency is read from the fitted curve at half-maximal effect. An outline of the steps:
as §1

Unmarked numbers belong to inactive results. Records with an inconclusive call do not appear. Calls of active or inactive are those of the source. Unless noted, calls follow the shape of the dose curve; as a rule, active = well fitted curve in the direction sought with a large enough effect in the repeat runs; inconclusive = weak or mixed curves; inactive = no such curve, though single readings can be large; an effect the other way counts as inactive or inconclusive.
% is scaled to controls: 0 for no effect and ±100 for the full control effect.

Sequence of Nuclear receptor subfamily 1 group I member 3 (Homo sapiens) (Q14994 whole entry, looked up): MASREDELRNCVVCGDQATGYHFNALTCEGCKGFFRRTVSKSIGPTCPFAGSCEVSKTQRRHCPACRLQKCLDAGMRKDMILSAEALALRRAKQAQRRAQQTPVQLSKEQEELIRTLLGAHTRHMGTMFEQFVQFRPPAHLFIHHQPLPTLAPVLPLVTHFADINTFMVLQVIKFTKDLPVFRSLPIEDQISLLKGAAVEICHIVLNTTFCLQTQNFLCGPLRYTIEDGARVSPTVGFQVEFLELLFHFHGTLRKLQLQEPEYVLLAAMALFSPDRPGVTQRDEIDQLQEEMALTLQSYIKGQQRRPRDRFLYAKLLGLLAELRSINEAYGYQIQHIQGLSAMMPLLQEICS
Sequence of Thyrotropin receptor (Homo sapiens) (P16473 whole entry, looked up): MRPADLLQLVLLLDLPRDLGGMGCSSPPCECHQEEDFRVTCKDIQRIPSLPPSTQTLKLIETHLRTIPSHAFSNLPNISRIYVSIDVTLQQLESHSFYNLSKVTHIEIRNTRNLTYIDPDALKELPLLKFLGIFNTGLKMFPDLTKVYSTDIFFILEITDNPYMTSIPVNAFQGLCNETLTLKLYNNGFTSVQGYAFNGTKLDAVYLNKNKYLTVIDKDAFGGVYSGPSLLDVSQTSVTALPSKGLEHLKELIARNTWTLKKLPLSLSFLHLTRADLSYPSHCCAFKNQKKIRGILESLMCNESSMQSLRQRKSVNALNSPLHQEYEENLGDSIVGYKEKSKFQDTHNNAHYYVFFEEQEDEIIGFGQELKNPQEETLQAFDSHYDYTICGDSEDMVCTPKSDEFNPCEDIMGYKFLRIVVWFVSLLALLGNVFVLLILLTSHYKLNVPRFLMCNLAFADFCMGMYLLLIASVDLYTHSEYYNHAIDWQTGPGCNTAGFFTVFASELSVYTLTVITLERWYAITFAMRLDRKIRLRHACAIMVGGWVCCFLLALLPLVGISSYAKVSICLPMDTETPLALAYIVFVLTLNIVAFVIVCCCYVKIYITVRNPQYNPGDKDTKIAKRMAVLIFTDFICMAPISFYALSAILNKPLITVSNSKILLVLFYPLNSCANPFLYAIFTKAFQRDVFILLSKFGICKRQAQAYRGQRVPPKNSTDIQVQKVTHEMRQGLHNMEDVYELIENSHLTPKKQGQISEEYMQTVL
Sequence of Luciferin 4-monooxygenase (Photinus pyralis) (P08659 whole entry, looked up): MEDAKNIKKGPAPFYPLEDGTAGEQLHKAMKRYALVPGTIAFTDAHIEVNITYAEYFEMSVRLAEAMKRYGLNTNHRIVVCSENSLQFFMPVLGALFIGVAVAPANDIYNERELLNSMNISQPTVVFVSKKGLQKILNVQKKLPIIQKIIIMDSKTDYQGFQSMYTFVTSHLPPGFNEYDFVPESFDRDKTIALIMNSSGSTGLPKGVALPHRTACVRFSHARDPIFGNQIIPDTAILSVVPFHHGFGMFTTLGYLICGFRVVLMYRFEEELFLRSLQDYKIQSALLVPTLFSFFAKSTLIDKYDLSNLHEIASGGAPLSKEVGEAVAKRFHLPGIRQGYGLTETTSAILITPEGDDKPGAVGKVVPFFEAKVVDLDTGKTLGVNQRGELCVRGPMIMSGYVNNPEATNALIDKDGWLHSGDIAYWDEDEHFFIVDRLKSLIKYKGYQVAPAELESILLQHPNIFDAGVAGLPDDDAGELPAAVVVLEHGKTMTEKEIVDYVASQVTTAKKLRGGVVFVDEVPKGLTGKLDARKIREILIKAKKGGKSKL

On to `O=C(c1ccc(O)c(O)c1)c1ccc(O)cc1O`, for which the Potency was 70.9 µM (active) in assay [1], 68.5 µM (active) in [5], 54.4 µM (active) in [10] and 27.5 µM (active) in assay [13]. The Potency entry in [2], in assay [3], in [4], in assay [6], in [7] and in assay [8] was “inactive” throughout. Moreover, the Potency entry in [9], in [12] and in assay [14] was “inactive” in each case. In [11], the activity change, positive = activation was -38%.

Regarding `O=C(Nc1ccc2c(O)c(N=Nc3ccc(N=Nc4ccc(S(=O)(=O)O)cc4)cc3)c(S(=O)(=O)O)cc2c1)c1ccccc1`, the Potency was 35.6 µM (active) in [1]; 24.3 µM (active) in [2]; 24.3 µM (active) in assay [15]; 27.3 µM (active) in [5]; 50.5 µM (active) in [9]. In addition, the Potency result in assay [4], in assay [6], in assay [7], in assay [8], in assay [13] and in assay [16] was “inactive” each time. For the same compound, the activity change, positive = activation in [11] is -30%.

As for `O=C(O)CCN(C1(C(=O)NO)CCCC1)S(=O)(=O)c1ccc(Oc2ccc(F)cc2)cc1`, the Potency entry in assay [1], in assay [17], in assay [3], in assay [4], in assay [15] and in assay [5] was “inactive” throughout. Moreover, the Potency entry in assay [6], in assay [7], in assay [8], in assay [18], in assay [19] and in [9] was “inactive” throughout. The Potency result in [10], in [12], in [13], in assay [16], in assay [14] and in assay [20] was “inactive” each time. The activity change, positive = activation in assay [11] is 4.9%.

Regarding `CC(CCc1ccccc1)NCC(O)c1ccc(O)c(C(N)=O)c1` (stereo not drawn), the Potency result in [1], in [3], in assay [4], in assay [15], in assay [8] and in assay [18] was “inactive” each time. The Potency result in assay [12], in assay [13] and in [14] was “inactive” throughout. Also, the Potency in [2] was 30.6 µM (active).

For the compound `C=CCCC(=O)/C=C/C1C(C)=CCCC1(C)C` (stereo not drawn), the Potency result in assay [1], in [2], in assay [17], in assay [15], in assay [19] and in assay [13] was “inactive” throughout. For the same compound, the Potency result in [16] and in assay [14] was “inactive” throughout. The Potency in assay [9] is 89.8 µM (active); in [20], 24.5 µM (active).

As for `CC(C)NC[C@@H](O)COc1ccc(CC(N)=O)cc1`, the Potency result in [1], in assay [2], in assay [17], in assay [15], in assay [7] and in assay [8] was “inactive” throughout. The Potency entry in assay [12], in [13], in [16], in assay [14] and in [20] was “inactive” in each case.

Turning to `c1ccc(C(O[C@@H]2CCCN(CCc3ccc4c(c3)OCO4)C2)c2ccccc2)cc1`, the Potency result in assay [1], in assay [2], in [17], in [8], in assay [18] and in assay [19] was “inactive” throughout. The Potency result in assay [16] and in assay [14] was “inactive” throughout.

Turning to `OC[C@H]1O[C@H](O[C@H]2O[C@H](CO)[C@@H](O)[C@H](O)[C@H]2O)[C@H](O)[C@@H](O)[C@@H]1O`, the Potency entry in [1], in assay [2], in assay [15], in assay [5], in [6] and in assay [7] was “inactive” each time. The Potency entry in assay [8], in assay [18], in [9], in assay [10], in assay [12] and in [13] was “inactive” each time. Besides, the Potency result in [14] was “inactive”. For the same compound, in assay [11], the activity change, positive = activation was 8.53%.
